# Bioassay records: PubChem, National Center for Advancing Translational Sciences (NCATS)
# TDP1 cell noCPT = qHTS for Inhibitors of human tyrosyl-DNA phosphodiesterase 1 (TDP1): qHTS in cells in absence of CPT; DT40 Tdp1-/- hTDP1 cells, no CPT, ATP luminescence, 48 h; Potency, µM (highest dose often 46.2 µM), inactives show at the highest dose activity change, negative = growth inhibition, actives largely listed as inhibitors; hit rate 15% among 420,000; AID 686978, 2013; also: % is scaled to controls: 0 for no effect and ±100 for the full control effect; nearly all actives have a fitted effect of over 55% in size
#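 Chicken DT40 Tdp1-/- cells stably complemented with human TDP1 were seeded at 400 cells/well with DMSO in place of 20 nM camptothecin. After compound pinning, cells grew at least 48 hr at 37 °C; viability read by CellTiter-Glo luminescence.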
# ATXN viability = viability counter-screen for ATXN expression inhibitors. S2 cells (HEK-293 line with an ATXN2-luciferase reporter) viability, CellTiter-Fluor protease fluorescence, 24 h. Potency, µM (series often up to 56.7 µM), most hits filed as cytotoxic. hit rate 0.49% among 400,000. AID 651635; also: nearly all actives have a fitted effect of over 40% in size
# HepG2 tox = counter-screen for TGF-b inhibitors: cytotoxicity in HepG2 cells. HepG2 CAGA-GFP viability, ATP luminescence, 18 h. hit rate 0.76% among 410,000. AID 588856. Potency, µM (doses to about 46.1 µM), inactives show at the highest dose activity change, negative = cytotoxicity, most hits filed as cytotoxic
#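 HepG2 CAGA-GFP cells (1000/well, DMEM with 1% FBS) received compound, then TGF-beta at 500 pg/mL final, and were incubated 18 hours at 37 degrees C. Viability was read by CellTiter-Glo luminescence. Media-only wells were set as complete cell-killing and DMSO as no toxicity.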
# ATXN2 expr inh = ATXN2 expression inhibition. HEK-293 ATXN2-luciferase reporter, luminescence, 24 h. Potency, µM (series often up to 57 µM), for the others: at the highest dose activity change, negative = inhibition, hits mostly inhibitors. hit rate 0.72% among 360,000. AID 1745845; also: % is scaled to controls: 0 for no effect and ±100 for the full control effect; nearly all actives have a fitted effect of over 55% in size
#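 ATXN2-luciferase reporter cells (luciferase flanked by upstream and downstream ATXN2 gene portions) were treated 24 h at 37 °C with compounds at up to 57 uM. SteadyGlo luminescence gave expression; GF-AFC fluorescence gave viability.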
# DT40 TDP1 CPT = DT40-hTDP1 cell growth loss with CPT. chicken DT40 Tdp1-/-;hTDP1 cells + 20 nM CPT, ATP luminescence, 48 h. Potency, µM (top dose mostly 46.2 µM), for inactives: top-dose activity change, negative = growth inhibition, actives largely listed as inhibitors. hit rate 12% among 420,000. AID 686979; also: % is scaled to controls: 0 for no effect and ±100 for the full control effect; nearly all actives have a fitted effect of over 55% in size
#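 Chicken DT40 Tdp1-/- cells stably complemented with human TDP1 were seeded at 400 cells/well in medium containing 20 nM camptothecin, exposed to pin-transferred compounds, and grown at 37 °C for at least 48 hr. Viability was read as ATP luminescence.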
# TGFb inhibitor = TGF-b pathway inhibition; Potency, µM (series often up to 46.1 µM), inactives show at the highest dose activity, negative = inhibition, usual class: inhibitors; HepG2 CAGA-GFP TGF-b/SMAD3 reporter, GFP fluorescence, 18 h; TGF-beta stimulated, 500 pg/mL final; hit rate 1.2% among 410,000; also: % is scaled to controls: 0 for no effect and ±100 for the full control effect; nearly all actives have a fitted effect of over 65% in size
#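 Read-out: total well GFP (ex488/em500-530) summed from mean per-cell fluorescence. Cells: HEPG2 CAGA-GFP, 1% FBS DMEM, 18 h at 37 degrees C with 500 pg/mL final TGF-beta. Unstimulated wells served as the full-inhibition control; stimulated DMSO wells = 0%.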
# * hit, by the source's call; i = inactive; ? = inconclusive; nt = not tested or not shown; [ ] = another dose, or the depositor's remark. This is a sample that favours compounds with a hit; in the whole collection about 17% have one here. Calls follow the shape of the dose curve; as a rule, active = well fitted curve in the direction sought with a large enough effect; inconclusive = small, poorly fitted or top-dose-only effect, or another doubt; inactive = no such curve, though single readings can be large; an effect the other way counts as inactive or inconclusive. Potency is read from the fitted curve at half-maximal effect.
SMILES,TDP1 cell noCPT,ATXN viability,HepG2 tox,ATXN2 expr inh,DT40 TDP1 CPT,TGFb inhibitor
Cc1c(NC(=O)COC(=O)CSc2ccc([N+](=O)[O-])cc2)c(=O)n(-c2ccccc2)n1C,-1%,?,2%,-4%,-3%,9%
COCCCNCCCCOc1ccc(OCc2ccccc2)cc1,23µM*,?,-116%,nt,?,?
COc1ccc2c(c1)OCC(Cc1ccc(OC)c(OC)c1)C2=O (centres undefined),13µM*,nt,nt,nt,?,nt
CN(C)S(=O)(=O)c1ccc2c(c1)Cc1cc(S(=O)(=O)N(C)C)ccc1-2,-9%,?,-36%,-26%,16%,2%
Cc1cccc(N(CC(=O)NCCSc2ccccn2)S(=O)(=O)c2ccccc2)c1,15µM*,?,1%,4%,?,-1%
CN1c2ccccc2C(C)(C)C12CC(c1ccc(S(=O)(=O)N3CCCCC3)cc1)=NO2 (centres undefined),21µM*,i,-9%,nt,?,-1%
Cn1c(N2CCCCC2)nc2c1c(=O)[nH]c(=O)n2C,-13%,i,-31%,-5%,-2%,6%
CCc1nc2c(OCCC3CCCCC3)cccn2c1N(C)C(=O)c1ccc(OC)cc1,21µM*,?,-81%,?,?,?
C[C@H](NC(=O)/C(C#N)=C/c1ccc(O)c(O)c1)c1ccccc1,19µM*,nt,nt,nt,19µM*,nt
COc1cccc(NS(=O)(=O)NC(=O)c2c(C)[nH]c3ccccc23)c1,3%,i,3%,-1%,-25%,3%
N#Cc1ccccc1Cn1c(=O)n(C2CCCC2)c(=O)c2ccccc21,18µM*,i,-22%,-7%,16µM*,-13%
CCOC(=O)CN(C(=O)CSc1nnc2c(n1)[nH]c1ccc(OC)cc12)c1ccc(F)cc1,?,i,1%,3%,21µM*,?
COc1cc2c3nnc(-c4ccc(F)cc4)c-3cn(Cc3ccc(F)cc3)c2cc1OC,2.6µM*,i,-111%,?,2.3µM*,40%
CC(Sc1ccsc1[N+](=O)[O-])C(=O)N1CCN(c2ccccn2)CC1 (centres undefined),-19%,i,-9%,24%,-24%,4%
CC(C)(C)NS(=O)(=O)c1ccc(C(=O)Nc2ccc3c(c2)OCO3)cc1,-20%,i,-2%,20%,-2%,15%
Cn1c(SCC(=O)c2ccc(-c3ccccc3)cc2)nnc1-c1ccco1,26µM*,i,7%,12%,-24%,4%
Cc1oc(-c2ccc(F)cc2)nc1CN1CCCC(C(=O)N2CCOCC2)C1 (centres undefined),-2%,i,-11%,2%,-27%,-2%
O=C(CN1C(=O)/C(=C\c2cccc(Cl)c2)Sc2ccccc21)NCCCN1CCOCC1,23µM*,?,-30%,nt,23µM*,-22%
Cc1ccc(SCc2[nH]nc3c2C(c2ccco2)C(C#N)=C(N)O3)cc1 (centres undefined),?,i,13µM*,-7%,?,?
CCCS(=O)(=O)NCc1c(C)ncc2c1CCN(C(=O)c1cccc(-c3ccccc3F)c1)C2,?,i,nt,nt,7%[9.04 µM],nt
O=C(C1CCC1)N1CCc2cc(S(=O)(=O)NCCc3ccccc3)ccc21,?,i,-4%,-1%,?,-20%
Cc1ccc(CO)cc1Nc1ncnc2onc(-c3ccc(F)cc3)c12,?,i,-13%,11%,?,1%
Nc1c(Cl)ncnc1NCc1cccnc1,?,i,-12%,-26%,-12%,-20%
COc1ccccc1CNC(=O)c1c[nH]c2ccc(S(=O)(=O)Nc3cc(C)cc(C)c3)cc2c1=O,21µM*,?,-38%,0%,?,?
CCCNC(=O)C1(C)CCCN(C(=O)c2cccc(C#N)c2)C1 (centres undefined),-7%,i,-1%,9%,4%,18%
